Assay [1] has as its target Thyrotropin-releasing hormone receptor (Homo sapiens) (UniProt P34981). In words: qHTS assay to identify small molecule agonists of the thyrotropin-releasing hormone receptor (TRHR) signaling pathway (AID 1346891; calls by dose curve;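 note: HEK293 cells expressing TRHR with calcium dye readout; series mostly up to about 58 µM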). Summed up:
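Kinetic fluorescence (3 min, 1 s intervals) reported intracellular calcium after compound transfer onto TRHR-Hek293 cells pre-loaded with dye for 2 h at 37 °C.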

A short description of assay [2]: Human pregnane X receptor (PXR) small molecule agonists, qHTS cell viability counter screen (AID 1346977). Note: nearly all actives have a fitted effect of over 50% in size. Summed up: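 HepG2 cells stably carrying the PXR-Luc reporter are cultured with 5% charcoal-stripped FBS and treated with compounds for 24hr. CellTiter-Fluor is added at 23hr and fluorescence is read after 1hr.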
(In general: Quantitative high-throughput screening tests each substance at several concentrations.)

Assay [3] can be described thus: Caspase-3/7 induction in HepG2 cells by small molecules, qHTS assay (AID 1346978). Note: nearly all actives have a fitted effect of over 15% in size. Summed up:
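Wild-type HepG2 cells, 2,000/well, settled 5 hr at 37 C and 5% CO2, then compound-treated for 17 hr; caspase-3/7 activity read by luminescent Caspase-Glo 3/7 after 30 min at room temperature.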

A short description of assay [4]: Caspase-3/7 induction in CHO-K1 cells by small molecules, qHTS cell viability counter screen (AID 1346979). Note: nearly all actives have a fitted effect of over 35% in size. Summed up: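 Seeding: 1,500 CHO-K1 cells/well. Rest: 5hr, 37C. Treatment: compounds in DMSO, 16hr. Read: CellTiter-Fluor, 1hr, fluorescence.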
The nature of assay [5]: Caspase-3/7 induction in CHO-K1 cells by small molecules, qHTS assay (AID 1346980). Note: nearly all actives have a fitted effect of over 15% in size. Summed up:
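Wild-type CHO-K1 cells exposed to compounds for 17hr at 37 C, 5% CO2. Caspase-3/7 activity then measured by Caspase-Glo 3/7 luminescence after 30min at room temperature.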

Assay [6] can be described thus: Caspase-3/7 induction in HepG2 cells by small molecules, qHTS cell viability counter screen (AID 1346981). Note: series mostly up to about 92 µM; nearly all actives have a fitted effect of over 30% in size. The gist of the method: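 Wild-type HepG2 cells (2,000/well) were allowed to settle for 5 hr at 37 C, 5% CO2, then dosed with compounds in DMSO by pin transfer. After 16 hr at 37 C, CellTiter-Fluor was added and fluorescence read 1 hr later.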
In assay [7] the target is Nuclear receptor subfamily 1 group I member 2 (Homo sapiens) (UniProt O75469). Briefly: Human pregnane X receptor (PXR) small molecule agonists, qHTS assay (AID 1346982). Note: nearly all actives have a fitted effect of over 35% in size. Note: potency is the fitted concentration of half-maximal effect. The gist of the method: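 PXR-Luc HepG2 cells (CYP3A4 promoter-driven luciferase) were seeded in medium with 5% charcoal-stripped FBS, left 5 hr at 37 C, then exposed to compounds in DMSO for 24 hr. Luminescence was read after ONE-Glo addition.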
Sequence of Nuclear receptor subfamily 1 group I member 2 (Homo sapiens) (O75469 whole entry, looked up): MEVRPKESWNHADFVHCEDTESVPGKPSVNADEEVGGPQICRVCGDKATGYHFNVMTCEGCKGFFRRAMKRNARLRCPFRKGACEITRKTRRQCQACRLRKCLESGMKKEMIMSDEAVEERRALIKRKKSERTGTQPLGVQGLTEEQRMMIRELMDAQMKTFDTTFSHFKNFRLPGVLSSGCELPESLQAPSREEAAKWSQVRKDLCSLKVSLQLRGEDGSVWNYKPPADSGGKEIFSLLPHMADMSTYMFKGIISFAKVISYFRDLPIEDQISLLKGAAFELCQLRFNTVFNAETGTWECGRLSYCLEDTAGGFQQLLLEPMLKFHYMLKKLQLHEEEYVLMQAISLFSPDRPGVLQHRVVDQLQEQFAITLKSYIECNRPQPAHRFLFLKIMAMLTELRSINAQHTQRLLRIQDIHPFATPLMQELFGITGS

Assay [8] has as its target Cytochrome P450 2C19 (Homo sapiens) (UniProt P33261). Briefly: Cytochrome P450 Family 2 Subfamily C Member 19 (CYP2C19) small molecule antagonists: luciferase reporter qHTS assay (AID 1671197). Note: nearly all actives have a fitted effect of over 65% in size. Note: potency is the fitted concentration of half-maximal effect. Summed up:
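Luminescent readout of CYP2C19 activity: luciferin product detected 20 min after adding detection reagent. Before that, compound and enzyme-substrate mix preincubated 10 min at room temperature; NADPH-regenerating system started a 1 h, 37C reaction. Ketoconazole as positive control.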

In assay [9] the target is Cytochrome P450 2C9 (Homo sapiens) (UniProt P11712). In words: Cytochrome P450 Family 2 Subfamily C Member 9 (CYP2C9) small molecule antagonists: luciferase reporter qHTS assay (AID 1671198). Note: nearly all actives have a fitted effect of over 50% in size. Note: potency is the fitted concentration of half-maximal effect. Summed up:
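P450-Glo proluciferin substrate with CYP2C9 enzyme; 10 min RT preincubation, then NADPH regeneration 1 h at 37C; luciferin detection reagent 20 min RT, luminescence in relative luminescence units.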
(In general: In a reporter assay the amount or activity of a reporter protein is the signal.)

The target of assay [10] is Cytochrome P450 1A2 (Homo sapiens) (UniProt P05177). In words: Cytochrome P450 Family 1 Subfamily A Member 2 (CYP1A2) small molecule antagonists: luciferase reporter qHTS assay (AID 1671199). Note: nearly all actives have a fitted effect of over 50% in size. Note: potency is the fitted concentration of half-maximal effect. Summed up:
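Human CYP1A2 activity measured with a P450-Glo proluciferin substrate; compounds in DMSO preincubated 10 min at room temperature with enzyme-substrate mix, then NADPH regeneration system added for 1 h. Luciferin detection reagent, 20 min, luminescence read.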

In assay [11] the target is Voltage-gated inwardly rectifying potassium channel KCNH2 (Homo sapiens) (UniProt Q12809). Briefly: Human Ether-a-go-go-Related Gene (hERG) channel small molecule antagonists: fluorescence cell-based qHTS assay (AID 1671200). Note: nearly all actives have a fitted effect of over 50% in size. Note: potency is the fitted concentration of half-maximal effect. The gist of the method:
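First, 1000 cells per well are seeded and cultured overnight at 37 C. Next, FluxOR II dye is loaded for 1 h at room temperature, protected from light. After 10 more minutes, stimulus is added and fluorescence is read.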
On the technique in general: Block of hERG is tested as a sign of cardiac risk.

For assay [12], the target named is Cytochrome P450 3A4 (Homo sapiens) (UniProt P08684). In words: Cytochrome P450 Family 3 Subfamily A Member 4 (CYP3A4) small molecule antagonists: luciferase reporter qHTS assay (AID 1671201). Note: nearly all actives have a fitted effect of over 50% in size. Note: potency is the fitted concentration of half-maximal effect. The gist of the method:
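Enzyme and proluciferin substrate are mixed with test chemicals for 10 min, then NADPH regeneration system drives turnover for 1 h at room temperature. A detection reagent halts the reaction; luminescence after 20 min gives relative activity.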

For assay [13], the target named is Cytochrome P450 2D6 (Homo sapiens) (UniProt P10635). In words: Cytochrome P450 Family 2 Subfamily D Member 6 (CYP2D6) small molecule antagonists: luciferase reporter qHTS assay (AID 1671196). Note: nearly all actives have a fitted effect of over 50% in size. Note: potency is the fitted concentration of half-maximal effect. Summed up:
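CYP2D6 enzyme–substrate mix was held with compound for 10 min at room temperature, then NADPH regeneration solution was added and the reaction ran 1 h at room temperature. Luciferin product was detected by luminescence after 20 min with detection reagent.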

Assay [14] deals with Nuclear receptor subfamily 1 group I member 2 (Rattus norvegicus) (UniProt Q9R1A7). Briefly: Rat pregnane X receptor (rPXR) activation by small molecules, qHTS assay (AID 1346983). Note: nearly all actives have a fitted effect of over 20% in size. The conditions noted are these: rPXR luciferase reporter cells, One-Glo luminescence, 24 h; max activation: active compounds read high. The gist of the method: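 Cell-based rPXR activation assay: rPXR cells, 2,000 per well, rested 5hr at 37 C, then exposed to compounds in DMSO for 24 hr at 37 C. Luciferase activity read by One-Glo luminescence after 30 min at room temperature.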
Sequence of Nuclear receptor subfamily 1 group I member 2 (Rattus norvegicus) (Q9R1A7 whole entry, looked up): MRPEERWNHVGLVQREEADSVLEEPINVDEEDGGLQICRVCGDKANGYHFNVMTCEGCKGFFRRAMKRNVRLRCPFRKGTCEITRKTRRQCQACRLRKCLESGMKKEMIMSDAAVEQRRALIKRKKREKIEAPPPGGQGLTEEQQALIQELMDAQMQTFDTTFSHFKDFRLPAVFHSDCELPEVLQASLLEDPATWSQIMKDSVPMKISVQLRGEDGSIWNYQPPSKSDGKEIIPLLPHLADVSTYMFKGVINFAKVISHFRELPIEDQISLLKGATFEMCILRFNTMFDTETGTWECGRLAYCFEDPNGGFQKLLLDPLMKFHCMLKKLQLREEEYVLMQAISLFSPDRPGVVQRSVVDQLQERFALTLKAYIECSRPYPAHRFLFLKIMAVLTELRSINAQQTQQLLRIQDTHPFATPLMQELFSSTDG

Assay [15] concerns the target Nuclear receptor subfamily 1 group I member 2 (Homo sapiens) (UniProt O75469). Briefly: CYP3A4 induction through human pregnane X receptor (PXR) by small molecules, qHTS assay (AID 1346984). Note: nearly all actives have a fitted effect of over 40% in size. Summed up: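 DPX-2 cells (HepG2 co-transfected with PXR and CYP3A4 promoter-luciferase) treated with compounds 24 h at 37C; luciferin-IPA CYP3A4 substrate 3uM final added for 3 h, then One-Glo; luminescence read. qHTS format.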

For assay [16] the target is unchanged. In words: Human pregnane X receptor (PXR) activation by small molecules, qHTS assay (AID 1346985). Note: nearly all actives have a fitted effect of over 40% in size. Note: potency is the fitted concentration of half-maximal effect. The gist of the method:
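DPX-2 cells (HepG2 co-transfected with a PXR response element and a CYP3A4-promoter luciferase construct) were seeded at 2,000 per well, rested 5 hr at 37C, then exposed to DMSO-dissolved compounds for 24 hr. Activation was read as luciferase luminescence.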

Unmarked numbers belong to inactive results. Inconclusive results are not listed. Active and inactive are the calls of the source. Unless noted, calls come from the whole dose curve; as a rule, active = well fitted curve in the direction sought with a large enough effect in the repeat runs; inconclusive = weak or mixed curves; inactive = no such curve, though single readings can be large; an effect the other way counts as inactive or inconclusive.

This note sets out measurements from PubChem BioAssay (Tox21).
% is set by controls: 0 for no effect and ±100 for the full control effect.

Sequence of Cytochrome P450 2C9 (Homo sapiens) (P11712 whole entry, looked up): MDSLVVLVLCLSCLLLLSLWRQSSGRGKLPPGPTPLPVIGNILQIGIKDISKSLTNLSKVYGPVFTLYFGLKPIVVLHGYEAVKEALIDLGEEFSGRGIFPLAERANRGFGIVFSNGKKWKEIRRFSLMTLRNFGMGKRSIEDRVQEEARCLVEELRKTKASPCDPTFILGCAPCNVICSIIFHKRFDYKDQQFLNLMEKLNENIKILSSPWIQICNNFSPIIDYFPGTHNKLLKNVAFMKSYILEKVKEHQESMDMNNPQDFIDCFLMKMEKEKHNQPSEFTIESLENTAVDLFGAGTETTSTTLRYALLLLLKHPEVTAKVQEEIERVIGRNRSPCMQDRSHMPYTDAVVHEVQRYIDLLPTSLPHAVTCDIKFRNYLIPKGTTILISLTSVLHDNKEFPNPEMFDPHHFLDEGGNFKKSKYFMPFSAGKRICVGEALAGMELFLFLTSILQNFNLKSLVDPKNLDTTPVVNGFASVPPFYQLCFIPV
Sequence of Cytochrome P450 2D6 (Homo sapiens) (P10635 whole entry, looked up): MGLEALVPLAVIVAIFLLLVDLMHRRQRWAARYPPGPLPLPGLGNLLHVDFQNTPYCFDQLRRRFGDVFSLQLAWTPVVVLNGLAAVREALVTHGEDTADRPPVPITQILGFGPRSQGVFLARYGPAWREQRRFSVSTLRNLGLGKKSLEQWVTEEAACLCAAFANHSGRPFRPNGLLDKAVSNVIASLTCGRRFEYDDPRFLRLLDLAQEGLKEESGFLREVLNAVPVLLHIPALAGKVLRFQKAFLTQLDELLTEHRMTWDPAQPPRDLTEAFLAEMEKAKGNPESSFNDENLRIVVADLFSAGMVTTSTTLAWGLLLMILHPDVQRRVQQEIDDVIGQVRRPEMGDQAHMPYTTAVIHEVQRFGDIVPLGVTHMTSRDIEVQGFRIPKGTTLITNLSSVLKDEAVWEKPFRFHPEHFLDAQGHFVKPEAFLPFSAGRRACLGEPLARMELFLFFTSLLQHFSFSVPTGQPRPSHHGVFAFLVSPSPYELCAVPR
Sequence of Voltage-gated inwardly rectifying potassium channel KCNH2 (Homo sapiens) (Q12809 whole entry, looked up): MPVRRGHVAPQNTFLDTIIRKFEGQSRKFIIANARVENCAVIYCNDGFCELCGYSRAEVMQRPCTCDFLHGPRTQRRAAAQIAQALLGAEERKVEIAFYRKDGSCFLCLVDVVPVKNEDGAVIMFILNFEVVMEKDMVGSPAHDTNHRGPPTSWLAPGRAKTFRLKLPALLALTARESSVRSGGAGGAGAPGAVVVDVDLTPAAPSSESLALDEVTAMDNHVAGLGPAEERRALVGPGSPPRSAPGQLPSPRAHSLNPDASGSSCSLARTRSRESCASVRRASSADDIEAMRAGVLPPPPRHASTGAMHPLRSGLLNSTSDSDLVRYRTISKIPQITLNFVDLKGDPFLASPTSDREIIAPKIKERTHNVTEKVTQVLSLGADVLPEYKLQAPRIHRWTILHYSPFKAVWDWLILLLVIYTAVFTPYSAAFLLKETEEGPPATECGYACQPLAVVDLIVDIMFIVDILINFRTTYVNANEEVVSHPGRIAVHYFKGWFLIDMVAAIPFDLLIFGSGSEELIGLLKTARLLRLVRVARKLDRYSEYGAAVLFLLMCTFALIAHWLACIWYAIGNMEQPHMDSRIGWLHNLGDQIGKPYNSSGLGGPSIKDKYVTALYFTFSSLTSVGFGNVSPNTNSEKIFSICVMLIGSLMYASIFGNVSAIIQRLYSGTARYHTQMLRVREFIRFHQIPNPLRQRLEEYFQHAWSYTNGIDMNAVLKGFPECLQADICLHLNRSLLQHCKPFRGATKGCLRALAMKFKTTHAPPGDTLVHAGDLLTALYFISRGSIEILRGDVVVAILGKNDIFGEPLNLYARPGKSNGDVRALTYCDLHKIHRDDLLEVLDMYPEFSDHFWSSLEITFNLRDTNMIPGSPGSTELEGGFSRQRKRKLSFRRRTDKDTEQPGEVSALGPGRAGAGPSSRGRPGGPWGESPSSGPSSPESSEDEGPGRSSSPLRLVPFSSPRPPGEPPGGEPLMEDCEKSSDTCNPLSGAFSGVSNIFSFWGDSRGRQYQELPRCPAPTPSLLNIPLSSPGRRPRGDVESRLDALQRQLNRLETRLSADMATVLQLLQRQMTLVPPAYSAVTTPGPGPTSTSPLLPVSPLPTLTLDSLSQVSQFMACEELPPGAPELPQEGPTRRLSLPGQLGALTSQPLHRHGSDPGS
Sequence of Cytochrome P450 1A2 (Homo sapiens) (P05177 whole entry, looked up): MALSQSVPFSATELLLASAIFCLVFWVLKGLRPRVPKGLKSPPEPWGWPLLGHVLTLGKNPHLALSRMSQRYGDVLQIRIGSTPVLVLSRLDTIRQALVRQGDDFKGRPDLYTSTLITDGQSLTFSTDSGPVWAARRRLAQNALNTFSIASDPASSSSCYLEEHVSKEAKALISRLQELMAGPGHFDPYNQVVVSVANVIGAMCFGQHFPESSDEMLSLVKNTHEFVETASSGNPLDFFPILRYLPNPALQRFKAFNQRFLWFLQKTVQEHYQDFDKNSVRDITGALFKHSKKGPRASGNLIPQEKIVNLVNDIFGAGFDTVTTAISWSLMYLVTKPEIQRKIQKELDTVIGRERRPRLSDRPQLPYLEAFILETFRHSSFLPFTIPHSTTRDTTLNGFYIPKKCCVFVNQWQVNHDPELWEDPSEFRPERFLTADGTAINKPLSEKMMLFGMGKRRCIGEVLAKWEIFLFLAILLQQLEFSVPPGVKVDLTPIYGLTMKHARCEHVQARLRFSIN
Sequence of Cytochrome P450 3A4 (Homo sapiens) (P08684 whole entry, looked up): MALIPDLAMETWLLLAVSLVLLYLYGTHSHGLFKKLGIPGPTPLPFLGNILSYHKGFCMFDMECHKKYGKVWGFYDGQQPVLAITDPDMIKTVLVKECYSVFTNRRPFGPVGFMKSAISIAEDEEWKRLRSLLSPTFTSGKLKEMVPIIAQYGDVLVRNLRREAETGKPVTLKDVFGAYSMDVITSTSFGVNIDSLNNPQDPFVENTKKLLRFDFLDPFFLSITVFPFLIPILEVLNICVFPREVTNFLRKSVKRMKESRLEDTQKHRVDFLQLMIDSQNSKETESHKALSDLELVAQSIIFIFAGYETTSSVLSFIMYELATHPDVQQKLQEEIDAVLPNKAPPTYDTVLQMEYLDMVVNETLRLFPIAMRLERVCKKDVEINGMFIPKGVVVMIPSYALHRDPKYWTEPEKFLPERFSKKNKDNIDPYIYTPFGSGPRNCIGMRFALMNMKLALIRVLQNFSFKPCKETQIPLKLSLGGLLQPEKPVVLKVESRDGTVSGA
Sequence of Cytochrome P450 2C19 (Homo sapiens) (P33261 whole entry, looked up): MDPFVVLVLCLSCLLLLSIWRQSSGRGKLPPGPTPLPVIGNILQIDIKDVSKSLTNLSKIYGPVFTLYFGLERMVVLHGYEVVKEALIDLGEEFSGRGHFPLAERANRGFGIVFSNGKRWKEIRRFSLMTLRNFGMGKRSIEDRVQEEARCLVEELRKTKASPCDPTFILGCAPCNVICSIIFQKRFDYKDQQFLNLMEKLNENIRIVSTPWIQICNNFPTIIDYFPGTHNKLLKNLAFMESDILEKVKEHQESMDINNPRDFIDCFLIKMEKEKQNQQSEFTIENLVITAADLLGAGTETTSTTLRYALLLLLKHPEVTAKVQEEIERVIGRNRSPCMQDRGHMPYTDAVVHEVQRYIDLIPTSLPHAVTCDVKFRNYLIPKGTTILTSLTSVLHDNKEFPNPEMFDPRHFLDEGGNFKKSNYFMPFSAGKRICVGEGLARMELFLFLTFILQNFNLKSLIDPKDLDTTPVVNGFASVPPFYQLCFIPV
Sequence of Thyrotropin-releasing hormone receptor (Homo sapiens) (P34981 whole entry, looked up): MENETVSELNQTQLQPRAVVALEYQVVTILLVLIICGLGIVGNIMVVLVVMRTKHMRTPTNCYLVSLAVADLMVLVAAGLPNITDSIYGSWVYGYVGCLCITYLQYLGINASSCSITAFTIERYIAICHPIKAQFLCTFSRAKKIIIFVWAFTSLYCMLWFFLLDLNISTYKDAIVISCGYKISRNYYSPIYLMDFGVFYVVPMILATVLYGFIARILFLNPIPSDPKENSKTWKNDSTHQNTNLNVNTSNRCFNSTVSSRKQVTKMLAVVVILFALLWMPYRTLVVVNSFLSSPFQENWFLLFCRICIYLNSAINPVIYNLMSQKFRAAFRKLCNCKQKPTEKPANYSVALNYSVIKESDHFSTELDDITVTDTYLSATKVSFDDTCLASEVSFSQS

On to `Oc1ccc2c(c1)OC[C@@H](N1CCC(O)(c3ccc(F)cc3)CC1)[C@H]2O`, for which the molecule was classed as inactive in [1], in assay [3], in assay [5] and in assay [6]. In addition, the Potency entry in [2], in [4], in assay [11] and in assay [12] was “inactive” in each case. Further, the Potency was 11.9 µM (active) in assay [7], 3.89 µM (active) in [8], 13.8 µM (active) in [9] and 7.76 µM (active) in [10].

As for `CC(C)(C)OC(=O)N1C[C@@H](F)C[C@H]1C(=O)O`, the outcome in assay [1], in [3], in assay [5] and in assay [6] was inactive. The Potency entry in [2], in [4], in [7] and in assay [13] was “inactive” throughout. In addition, the Potency in assay [12] is 36.8 µM (active).

Regarding `CC(C)(O)c1ccccc1`, the call in assay [1], in assay [3], in [5] and in assay [6] was inactive. Further, the Potency entry in assay [2], in assay [4], in assay [7], in [13] and in assay [11] was “inactive” throughout. Also, in [8], the Potency is 68.1 µM (active).

As to `CO`, the molecule was classed as inactive in assay [1], in assay [3], in assay [5] and in [6]. Moreover, the Potency result in assay [2], in assay [4] and in assay [11] was “inactive” each time. Further, the max activation in assay [14] is -1.84%.

As to `CCN(CC)C(=O)c1ccc(O)c(OC)c1`, the call in assay [1], in [3], in [5] and in [6] was inactive. Moreover, the Potency entry in assay [2], in assay [4], in assay [15], in assay [16], in assay [13] and in assay [8] was “inactive” each time. Also, the Potency result in assay [9], in assay [10] and in assay [12] was “inactive” in each case.

Regarding `COC[C@H](c1ccc(C(F)(F)F)cc1)N1CCN(C2(C)CCN(C(=O)c3c(C)ncnc3C)CC2)C[C@H]1C`, the result in assay [1], in [3], in [5] and in assay [6] was inactive. The Potency result in [2], in assay [4], in assay [7], in assay [9] and in [10] was “inactive” throughout. Besides, the Potency in [13] is 34.7 µM (active).

`CC(=O)N[C@@H](CCC(N)=O)C(=O)O`: the result in [1], in assay [3], in assay [5] and in [6] was inactive. For the same molecule, the Potency result in [2], in assay [4], in assay [7], in assay [13], in [9] and in assay [10] was “inactive” in each case. The Potency result in assay [11] and in assay [12] was “inactive” each time.

On to `CC(C)c1cccc(C(C)C)c1N`, for which the molecule was classed as inactive in [1], in assay [3], in assay [5] and in [6]. The Potency entry in assay [2], in [4], in assay [7], in [13], in assay [8] and in assay [11] was “inactive” throughout. The Potency entry in assay [12] is “inactive”. For the same molecule, the Potency in assay [10] is 20 µM (active).

On to `COC(=O)[C@H]1[C@H]2C[C@@H]3c4[nH]c5cc(OC)ccc5c4CCN3C[C@H]2C[C@@H](OC(=O)COc2ccc(OC)cc2)[C@@H]1OC`, for which the molecule was classed as inactive in assay [1], in assay [3], in assay [5] and in assay [6]. Further, the Potency result in assay [2], in assay [4] and in assay [15] was “inactive” in each case. Further, the Potency is 10 µM (active) in [16], 17.4 µM (active) in assay [13], 27.5 µM (active) in [9] and 0.601 µM (active) in assay [11].

`C=C(C)C(=O)OCCC(C)OC(=O)C(=C)C` (centres undefined): the result in [1], in [3], in assay [5] and in assay [6] was inactive. Further, the Potency entry in assay [2], in assay [4], in assay [7], in [13], in [8] and in assay [11] was “inactive” each time. Besides, the Potency result in [12] was “inactive”. Further, in [10], the Potency was 31.7 µM (active).
